MBD2 DNA inh: inhibitors of MBD2 binding to methylated DNA, primary screen, biochemical, TR-FRET, DNA-binding domain, human; MBD2 binding to methylated oligonucleotide; inhibition, % at 4.4 µM; 370,000 compounds, 0.31% hits; in the data active = inhibition above about 13%
UHRF1 binding: UHRF1 methylated DNA binding inhibitors, primary screen, counter-screen for MBD2 inhibitor project, biochemical, TR-FRET, human UHRF1, single concentration; E3 ubiquitin-protein ligase UHRF1 (Homo sapiens), Q96T88; UHRF1 binding to methylated oligo; inhibition, % at 4.4 µM; 370,000 compounds, 0.75% hits; in the data active = inhibition above about 21%;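 also: UHRF1 SRA domain binding a hemimethylated CpG hairpin DNA probe; 0% = median of test compound wells and 100% = reference inhibitor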
UBC13 polyUb: UBC13 polyubiquitin chain formation inhibitors, primary screen, biochemical, TR-FRET, uHTS; AID 485273, 2010; inhibition, % at 20 µM; 330,000 compounds, 0.47% hits; Ubiquitin-conjugating enzyme E2 N (Homo sapiens), P61088; in the data active = inhibition above about 45%, passing the limit was not always enough; inconclusive = no clear call, values can overlap the other calls
Target sequence (P61088 whole entry, looked up): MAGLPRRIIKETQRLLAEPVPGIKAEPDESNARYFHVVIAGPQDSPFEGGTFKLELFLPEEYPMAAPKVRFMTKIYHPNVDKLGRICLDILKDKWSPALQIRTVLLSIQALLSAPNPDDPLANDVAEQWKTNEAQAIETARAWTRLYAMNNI
Neddyl block: inhibitors of cullin neddylation, primary screen, biochemical, TR-FRET, uHTS, NAE and Ubc12 | NEDD8-conjugating enzyme Ubc12 (Homo sapiens) + NEDD8-activating enzyme E1 regulatory … | calls only at 25 µM | 360,000 compounds, 0.58% hits | AID 651699, 2012; in the data active = inhibition above about 36%
Casp3 UBC13 ctr: CASP3 inhibitor validation, counterassay for project on UBE2N polyubiquitination blockers, biochemical, one dose | AID 488856, 2010 | inhibition, % at 20 µM | 1,400 compounds, 4% hits | Recombinant caspase-3, Caspase-Glo 3/7 luminescence, 60 min | shares compounds with UBC13 polyUb;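 active = mean inhibition across replicates above about 26%, limit read from the data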;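 also: plate controls were DMSO with caspase-3 for no effect and DMSO wells lacking enzyme for full effect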
Target sequence (P42574 whole entry, looked up): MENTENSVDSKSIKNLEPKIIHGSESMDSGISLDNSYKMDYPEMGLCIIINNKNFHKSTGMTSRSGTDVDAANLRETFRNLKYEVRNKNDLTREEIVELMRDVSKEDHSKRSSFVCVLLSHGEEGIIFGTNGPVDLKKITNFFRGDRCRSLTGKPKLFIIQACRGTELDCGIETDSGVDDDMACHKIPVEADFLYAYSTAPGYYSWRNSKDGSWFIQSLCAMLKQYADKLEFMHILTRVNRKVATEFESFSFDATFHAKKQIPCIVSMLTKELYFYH
UBC13 confirm: UBC13 polyubiquitination inhibitors, single-point retest, confirmation, biochemical, TR-FRET, single concentration; shares compounds with UBC13 polyUb; inhibition, % at 10 µM; 1,400 compounds, 68% hits; in the data active = inhibition above about 45%; inconclusive = no clear call, values can overlap the other calls
Active calls of the source: *; i = inactive; ? = inconclusive; · = no result given. This is a sample that favours compounds with a hit; in the whole collection about 1.8% have one here.

SMILES	MBD2 DNA inh	UHRF1 binding	UBC13 polyUb	Neddyl block	Casp3 UBC13 ctr	UBC13 confirm
CC(C)(C)c1ccc(C(=O)C2CCCN(C(=O)CN3CCCC3=O)C2)cc1 (centres undefined)	6.4	16.5	6.0	i	·	·
O=C(O)[C@H]1CCCC[C@H]1C(=O)NCCc1ccccc1	-5.2	-6.7	67.1*	i	-0.3	8.6
Cc1cc(NC(=O)CSc2nnc(C3CC3)n2C)no1	4.3	0.3	-9.8	i	·	·
CCCCCCC(=O)Nc1c2c(nc3ccccc13)N(C)CC2	-4.7	13.2	24.6	·	·	·
O=c1[nH]c2ccccc2nc1/C=C/c1ccc(O)cc1	-0.6	-5.4	-5.3	i	·	·
O=C(NCCCc1ccccc1)C(=O)NCC1OCCN1S(=O)(=O)c1cc(F)ccc1F (centres undefined)	0.4	-1.2	-2.1	i	·	·
COc1ccc(Cc2nnc(NC(=O)c3ccccc3F)s2)cc1	-1.9	-3.1	0.7	i	·	·
Cc1ccc(Nc2cc(C)nc(NCc3ccccc3)n2)cc1	0.7	-1.5	55.6*	i	-0.6	82.6*
CCN1C(=O)CC(c2ccccc2)N(C2CCCC2)c2nc(Nc3ccc(C(=O)NC4CCN(C)CC4)cc3OC)ncc21 (centres undefined)	·	·	61.0*	·	0.7	40.6
Cc1nc(-c2ccc(S(=O)(=O)Nc3ccccc3C)cc2)co1	-1.9	0.4	6.5	i	·	·
C[C@H](CO)N1C[C@H](C)[C@@H](CN(C)CC2CCCCC2)Oc2c(NS(=O)(=O)c3ccc(F)cc3)cccc2C1=O	1.5	0.3	-1.0	i	·	·
Cn1nc(N)c2c(-c3ccccc3)c(C#N)c(N)nc21	0.8	-0.8	59.4*	i	1.4	58.9*
CCOC(=O)CSc1nc(C(C)(C)C)cc(C(F)(F)F)c1C#N	-5.4	0.5	47.2*	i	0.8	33.4
CCOC(=O)c1ccc(NC(=S)NCC(O)c2ccccc2)cc1 (centres undefined)	-3.0	-1.8	-2.6	i	·	·
CN(C)c1ccc(NC(=O)CN2CCC(NC(=O)C3CCCCC3)CC2)cc1	7.6	1.8	64.3*	i	-2.1	82.1*
C#CCOCCOCCOCCNc1nc(N2CCN(C(=O)CCCCCCCCCCNC(=O)[C@@H](CCSC)n3cc(CCO)nn3)CC2)nc(N2CCN(C(=O)CCCCCCCCCCNC(=O)[C@H](CCCN=C(N)N)n3cc(C[C@@H](C)CC)nn3)CC2)n1	·	·	127.7*	i	-4.7	123.0*
COc1ccc2sc(N(CCCN(C)C)C(=O)c3ccc(S(=O)(=O)N(C)Cc4ccccc4)cc3)nc2c1	-1.8	1.5	48.1*	i	-2.5	93.2*
N/C(=N\O)c1ccncc1	-6.5	0.1	1.2	i	·	·
COC(=O)c1sccc1NC(=O)/C=C/c1c(Cl)cccc1Cl	3.7	8.5	-1.1	·	·	·
COC(=O)C1=C(C)N(Cc2ccccc2)C(=NCc2cc(OC)c(OC)c(OC)c2)N[C@H]1c1ccc(Br)cc1	·	·	55.3*	i	-0.6	48.4*
COc1ccc(/C=N/NC(=O)c2ccc(-c3ccccc3)cc2)cc1O	-4.0	-2.7	4.6	i	·	·
CC(=O)O/N=C/c1c(NCc2ccccc2)nc2c(C)cccn2c1=O	5.0	-1.5	9.6	i	·	·

Source: PubChem BioAssay (several laboratories)
